Screening results from PubChem BioAssay.
D2 antag: antagonists of human D2 dopamine receptor. 2% of 340,000 active. AID 485344. inhibition, % at 10 µM. P14416. HEK293 TREx D2 cells, calcium flux, dopamine EC80; in the data active means inhibition above about 30%; inactive means below that, where a call was filed
Target sequence (P14416 whole entry, looked up): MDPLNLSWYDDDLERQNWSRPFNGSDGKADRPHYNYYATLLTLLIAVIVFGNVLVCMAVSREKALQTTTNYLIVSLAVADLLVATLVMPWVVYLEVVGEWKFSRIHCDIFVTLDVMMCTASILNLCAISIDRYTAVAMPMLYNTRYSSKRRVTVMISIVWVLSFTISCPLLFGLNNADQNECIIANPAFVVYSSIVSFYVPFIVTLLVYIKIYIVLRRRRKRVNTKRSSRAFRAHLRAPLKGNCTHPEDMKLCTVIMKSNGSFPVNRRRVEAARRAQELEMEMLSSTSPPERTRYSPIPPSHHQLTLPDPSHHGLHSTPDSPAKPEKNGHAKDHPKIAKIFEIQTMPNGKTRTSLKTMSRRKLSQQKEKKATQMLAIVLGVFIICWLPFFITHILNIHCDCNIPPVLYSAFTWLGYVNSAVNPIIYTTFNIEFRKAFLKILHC
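Inhibition of EC80 dopamine-driven calcium flux, recorded kinetically, defines activity here; cells are a tetracycline-induced HEK293 T-REx line expressing force-coupled D2.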
D2 PAM-1: positive allosteric modulators of human D2 dopamine receptor; potentiation, % at 10 µM; 0.34% of 340,000 active; HEK293 T-REx D2, calcium flux, EC20 dopamine potentiation; P14416; AID 485347;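 active means potentiation over 3 SD above the plate norm, cut at about 30% in these data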
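Potentiation of an EC20 dopamine calcium response measured kinetically over 180 s, after a preceding 180 s compound-only read flagging agonists. Cells: inducible Hek293 Trex D2 line, 4000/well, cultured overnight at 30 C before dye loading.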
D2 ag-1: agonists of human D2 dopamine receptor; AID 485358; 0.53% of 340,000 active; HEK293 T-REx D2 cells, calcium flux agonist mode; activation, % at 2 µM;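 active means activation over 3 SD above normal in the single-dose calcium agonist read, cut at about 30% in these data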
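HEK293 Trex D2 cells, tetracycline-induced, o/n 30 C 5% CO2; no-wash Ca dye, RT 30–90 min; 10-cycle baseline, 23 nl cpd added, kinetic Ca read 180 s; agonist hits = positive Ca response.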
D2 PAM-2: human D2 receptor positive allosteric modulation; 0.23% of 360,000 active; AID 624464; DiscoveRx D2 beta-arrestin cells, luminescence, 90 min; 100% = 57 uM dopamine signal; P14416; potentiation, % (no concentration beside the values); in the data active means potentiation above about 50%; inconclusive means mostly about 30% to 49%
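PathHunter D2 cells, attached overnight at 37 deg C, received compound in DMSO plus dopamine at EC20 (50 nM final) for 90 min at 37 deg C. Beta-arrestin recruitment was read as luminescence after 1 h with detection reagent at ambient temperature.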
D2 ag-2: agonists of human D2 dopamine receptor (beta-arrestin); 0.084% of 360,000 active; AID 624465; activation, % (concentration not given with the values); DiscoveRx PathHunter D2 beta-arrestin, luminescence, 90 min; 100% = 57 uM dopamine signal; in the data active means activation above about 40%; inconclusive means between about 15% and that limit
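Agonist mode: compounds alone added to overnight-plated D2 PathHunter cells for 90 min at 37 C, with 57 uM final dopamine (EC100) defining full response. Beta-arrestin recruitment detected by chemiluminescent reagent, read after 1 h at ambient temperature.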
Of the large screens only hits and unclear results are named; the others gave an inactive call. Only some compounds are listed: those with a hit (about 2.4% of all), similar ones and a draw of the others.

C=CCc1ccc(OCCOCCOc2ccc(C)cc2[N+](=O)[O-])c(OC)c1	none
COc1ccc(C(=O)OCC(=O)N2CCN(C(=O)c3ccco3)CC2)c(OC)c1OC	none (no result: D2 antag, D2 PAM-1, D2 ag-1)
Cc1nc(C(=O)N2CCC(C)(C(=O)NS(=O)(=O)C3CC3)C2)c(C)o1 (configuration not stated)	none (no result: D2 antag, D2 PAM-1, D2 ag-1)
COc1ccc(NS(=O)(=O)c2ccc3[nH]c4c(c3c2)CCCCC4)cc1	none (no result: D2 antag, D2 PAM-2, D2 ag-2)
CNC(=S)NC1CC2CCC(C1)N2Cc1ccccc1 (configuration not stated)	D2 antag 64
CCN(CC)S(=O)(=O)c1ccc(-n2cnc3cc(C)c(C)cc32)nc1	D2 PAM-1 37.8
O=C(NC1CC(=O)N(c2ccc(Cl)cc2)C1)c1ccc(S(=O)(=O)N2CCCC2)cc1 (configuration not stated)	none (no result: D2 antag, D2 PAM-2, D2 ag-2)
O=c1c([N+](=O)[O-])c(NCCN2CCCCCC2)c2ccccc2n1-c1ccccc1	D2 antag 49
COc1ccc(S(=O)(=O)N2CCC(C(=O)NCCN3CCOCC3)CC2)cc1OC	none
O=C(c1ccccc1F)N1CCN(Cc2ccccc2F)CC1	none
Cc1coc2c(C)c3oc(=O)c(CC(=O)N4CCCCC4)c(C)c3cc12	none (no result: D2 antag, D2 PAM-2, D2 ag-2)
Cc1ccc(C(=O)c2coc3c2C(=O)C(=O)c2ccccc2-3)cc1	D2 PAM-2 63.7, D2 ag-2 inconclusive
Cc1nn(C)c(Sc2ccccc2N)c1[N+](=O)[O-]	D2 ag-2 44.5
OC(COCc1cccs1)CN1CCN(c2cccc(C(F)(F)F)c2)CC1 (configuration not stated)	D2 antag 50
CCCCN(C)C(=O)c1ccc2c(=O)n3nc(Nc4cc(C)ccc4C)sc3nc2c1	none (no result: D2 antag, D2 PAM-2, D2 ag-2)
CC1(C)CC(=O)C2=C(C1)N1C(=C(C#N)C2c2ccccc2Cl)N=C(N)c2ccccc21 (configuration not stated)	D2 antag 36
O=C(NCCc1ccccc1)C(=O)NCC1OCCN1S(=O)(=O)c1ccc(Br)cc1 (configuration not stated)	D2 antag 31
COc1ccc(-n2nnnc2SCC(=O)c2ccc3c(c2)OCCO3)cc1	D2 PAM-1 34.4
O=S(=O)(c1cccs1)N1CCN(CC(O)COC2CCCc3ccccc32)CC1 (configuration not stated)	none
CCCN1CCC(NC(=O)Nc2cc(Cl)ccc2OC)CC1	D2 antag 85
CCOC(=O)c1[nH]cnc1C(=O)N1CCN(C(=O)OC(C)(C)C)CC1	D2 antag 31
Cc1cc(Nc2ccccc2)nn1C(=O)c1ccc(Cl)cc1	none
N/C(=N\OC(=O)c1cccc(Cl)c1)c1ccncc1	D2 ag-2 inconclusive
COc1ccc(COc2ccsc2C(=O)Nc2ccc(Cl)cc2)cc1	D2 antag 40
c1ccc(OCCN2CCN(C(c3ccccc3)c3ccccc3)CC2)cc1	D2 antag 46
COc1c(Cl)cccc1-c1cn2ccc(C)cc2n1	D2 antag 34.8
COc1ccccc1N1CCN(CC(=O)c2c[nH]c3ccccc23)CC1	D2 antag 63
Clc1ccc(-c2c[n+](Cc3ccc(Cl)c(Cl)c3)c3n2CCC3)cc1	D2 antag 41 (no result: D2 PAM-2, D2 ag-2)
CCOc1ccc(OCCN(C)Cc2ccccc2)cc1	none
O=C(NC1(C(F)(F)F)NC(=O)N(Cc2cccnc2)C1=O)c1ccc(F)cc1 (configuration not stated)	D2 PAM-1 39
Cc1cc(C(C)(C)C)cc(C)c1CC1=NCCN1	D2 antag 50.1
Cc1cc(C)c(OCCCCN2CCC(C)CC2)c(Br)c1	none
CCCS(=O)(=O)N1CCN=C1SCc1cccnc1	none
COc1ccc(C2CC(C(F)(F)F)n3nc(C(=O)N(C)Cc4cn(C)nc4C)c(Cl)c3N2)cc1 (configuration not stated)	D2 PAM-1 33.6
Cc1cc(C(=O)N2CCC(C)CC2)on1	none
CC(C)(C)OC(=O)N1CCC(c2c(C(=O)NCc3ccco3)cnn2-c2ccccc2)CC1	none (no result: D2 antag, D2 PAM-2, D2 ag-2)
COC(=O)c1cc(Cl)ccc1NC(=O)CSc1ncc(S(=O)(=O)c2ccc(Br)cc2)c(=O)[nH]1	none (no result: D2 antag, D2 PAM-2, D2 ag-2)
COc1ccc(NC(=O)c2ccc(S(=O)(=O)N3CCCCCC3)cc2)c(OC)c1	none
COc1cc(-c2nc(C(=O)NC3CCCCC3)cc3c2[nH]c2ccccc23)cc(OC)c1OC	none
O=C(c1ccc2c3c(cccc13)CC2)C1CCCN(Cc2ccccn2)C1 (configuration not stated)	D2 antag 36.7
Cc1ccc(C(=O)CCC(=O)CCC(=O)O)cc1	none (no result: D2 antag, D2 PAM-1, D2 ag-1)
CCOc1ccc(C(=O)NCC(c2ccc3c(c2)OCO3)N2CCN(c3ccccc3F)CC2)cc1 (configuration not stated)	none (no result: D2 antag, D2 PAM-2, D2 ag-2)
O=C(Nc1ccc(Cl)c(C(=O)N2CCOCC2)c1)c1ccccc1	D2 PAM-1 52
COC1CCCCC1NS(=O)(=O)c1ccc(Cl)cc1 (configuration not stated)	D2 antag 31
CCOc1ccc(NC(=S)N2CCN(S(=O)(=O)c3ccccc3)CC2)cc1	D2 ag-1 39
Clc1cccc(OCCCN2CCCC2)c1Cl	D2 antag 52
COc1cc(CNc2cccc(C(=O)O)c2)cc(Br)c1OCC(=O)NC(C)(C)C	D2 antag 59.7
COc1cccc(C(=O)NC2CCN(CC(=O)NCc3ccccc3F)CC2)c1	none
CCOC(=O)c1cccc(NC(=O)[C@@H](c2ccccc2)N2Cc3ccccc3C2=O)c1	none (no result: D2 antag, D2 PAM-2, D2 ag-2)
COc1ccccc1NC(=O)NCCN1CCN(c2cccc(Cl)c2)CC1	D2 antag 53
CC(C)(C)OC(=O)N1CCC(c2c(C(=O)NCCN3CCC(Cc4ccccc4)CC3)cnn2-c2cccc(Cl)c2)CC1	none (no result: D2 antag, D2 PAM-2, D2 ag-2)
O=C(CCSCc1ccccc1F)N1CCN(c2ccc(F)cc2)CC1	none (no result: D2 antag, D2 PAM-2, D2 ag-2)
O=C(O)CCCn1cc(NC(=O)COc2ccc([N+](=O)[O-])cc2)cn1	D2 PAM-1 30.6
Cc1ccc(F)c(S(=O)(=O)NC(=O)C2(C)CCN2C(=O)c2cccc3ccccc23)c1 (configuration not stated)	D2 PAM-2 62, D2 ag-2 inconclusive (no result: D2 antag, D2 PAM-1, D2 ag-1)
Cc1ccc(CN2CCN(Cc3ccc(C)s3)CC2CCO)cc1 (configuration not stated)	D2 antag 69
COC(=O)C(C)Sc1ccc2nnc(CCNS(=O)(=O)c3ccc(C)cc3)n2n1 (configuration not stated)	none
COc1ccc(NC2=NC3(CCCCC3)N=C(N)N2)cc1	none
COc1ccc(C(=O)NCCC2=CCCCC2)cc1	none
O=C(O)CNc1nc(NCc2ccc(Cl)cc2)ccc1[N+](=O)[O-]	none (no result: D2 antag, D2 PAM-1, D2 ag-1)
Cc1csc(/C(=N/OC(=O)c2ccco2)C(N)=O)n1	D2 antag 42
O=C(N/C=C/n1cnc2cc(C(F)(F)F)ccc21)c1ccc(F)cc1	none (no result: D2 antag, D2 PAM-1, D2 ag-1)
CCOC(=O)C1=C(c2ccccc2)NC(SCC(=O)Nc2ccc(C)cc2)=C(C#N)C1c1ccco1 (configuration not stated)	D2 antag 55
COc1ccccc1-c1ccc(/C=C2/C=C(CC(C)C)OC2=O)o1	D2 antag 33
C=CCc1ccccc1OCC(O)CN1CCN(c2ccccc2OC)CC1 (configuration not stated)	none
CCN(c1ccccc1)C(CNS(=O)(=O)c1ccccc1)c1ccccc1 (configuration not stated)	none (no result: D2 antag, D2 PAM-2, D2 ag-2)
CN(C)c1nc2n(c(=O)n1)CCS2	none
C=CCC[C@H](Cc1ccc(F)cc1)C(=O)OC[C@H](Cc1c[nH]c2ccccc12)NC(=O)[C@@H](CC=C)CC(=O)NCCO	none (no result: D2 antag, D2 PAM-1, D2 ag-1)
O=C(Nc1ccccc1N1CCCC1)c1cc2ccccc2o1	none (no result: D2 PAM-1)
CC(CCc1ccccc1)OS(N)(=O)=O (configuration not stated)	none
CC(C)C[C@@H](CN1CCCC1CN1C(=S)NC[C@@H]1Cc1ccc(O)cc1)N1C[C@H](Cc2ccc(O)cc2)N(CC2CCCCC2)C1=S (some centres not stated)	none (no result: D2 antag, D2 PAM-1, D2 ag-1)
Cc1cc(C)c(C)c(OCCOCCN2CCN(C)CC2)c1	none
